Experimental data published in PubChem BioAssay AID1159580 (chemical genetic matrix, 2015).
Values joined by “and” are separate entries in the source; they are usually repeats but may differ in a detail not shown here. Identical values can stand only once. In all, about 5,500 compounds went through this assay and about 2,000 (36%) were called active. Another 18% or so got no clear call; they are omitted. This is one part of the list. Values without a mark were called inactive. No stated cut-off is given here; in the data, active means normalized growth mostly below about 0.91 (no sharp cut-off); inconclusive means no clear call, values can overlap the other calls; inactive means mostly above about 0.92.

Assay: chemical genetic growth profiling, strain panel (AID 1159580);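 further: tested at 20 µM; growth read once vehicle control cultures reached saturation at 30 °C; 1 = growth at the plate median or of vehicle wells; lower values mean less growth of the strain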
Conditions: S. cerevisiae deletion strains, growth OD

Structure (SMILES): CC(C)C(C)/C=C/C(C)C1CCC2C3=CC=C4CC(O)CCC4(C)C3CCC21C (configuration not stated)
- normalized growth (locus YAL013W, strain DEP1, hits give low values): 0.935
- normalized growth (locus YAL021C, strain ccr4, hits give low values): 1
- normalized growth (locus YAL026C, strain drs2, hits give low values): 0.856 (active)
- normalized growth (locus YAL030W, strain snc1, hits give low values): 0.995
- normalized growth (locus YBL061C, strain skt5, hits give low values): 0.996
- normalized growth (locus YBR009C, strain hhf1, hits give low values): 0.893 (active)
- normalized growth (locus YBR021W, strain FUR4, hits give low values): 0.814 (active)
- normalized growth (locus YBR023C, strain chs3, hits give low values): 0.992
- normalized growth (locus YBR171W, strain sec66, hits give low values): 1.01
- normalized growth (locus YBR229C, strain ROT2, hits give low values): 1.01
- normalized growth (locus YBR231C, strain swc5, hits give low values): 1
- normalized growth (locus YBR279W, strain paf1, hits give low values): 1
- normalized growth (locus YCL011C, strain gbp2, hits give low values): 0.974
- normalized growth (locus YCL016C, strain dcc1, hits give low values): 1.01
- normalized growth (locus YCL029C, strain bik1, hits give low values): 0.996
- normalized growth (locus YCL061C, strain MRC1, hits give low values): 1.01
- normalized growth (locus YCL069W, strain vba3, hits give low values): 1.01
- normalized growth (locus YCR088W, strain abp1, hits give low values): 1.01
- normalized growth (locus YDL005C, strain med2, hits give low values): 0.996
- normalized growth (locus YDL035C, strain GPR1, hits give low values): 0.943
- normalized growth (locus YDL040C, strain nat1, hits give low values): 1.01
- normalized growth (locus YDL074C, strain BRE1, hits give low values): 0.848
- normalized growth (locus YDL101C, strain DUN1, hits give low values): 0.965
- normalized growth (locus YDL134C, strain PPH21, hits give low values): 0.86 (active)
- normalized growth (locus YDL185W, strain tfp1, hits give low values): 1.01
- normalized growth (locus YDL192W, strain arf1, hits give low values): 0.959
- normalized growth (locus YDR001C, strain nth1, hits give low values): 1.01
- normalized growth (locus YDR069C, strain doa4, hits give low values): 0.957
- normalized growth (locus YDR101C, strain arx1, hits give low values): 1.02
- normalized growth (locus YDR137W, strain rgp1, hits give low values): 0.819 (active)
- normalized growth (locus YDR159W, strain sac3, hits give low values): 0.935
- normalized growth (locus YDR162C, strain NBP2, hits give low values): 0.732 (active)
- normalized growth (locus YDR195W, strain ref2): 1.08
- normalized growth (locus YDR297W, strain sur2, hits give low values): 0.993
- normalized growth (locus YDR318W, strain mcm21, hits give low values): 0.958
- normalized growth (locus YDR334W, strain swr1, hits give low values): 1.01
- normalized growth (locus YDR335W, strain msn5, hits give low values): 0.958
- normalized growth (locus YDR388W, hits give low values): 1
- normalized growth (locus YDR392W, strain spt3, hits give low values): 0.635 (active)
- normalized growth (locus YDR502C, strain sam2, hits give low values): 0.917 (active)
- normalized growth (locus YEL003W, strain gim4, hits give low values): 0.986
- normalized growth (locus YEL037C, strain rad23, hits give low values): 0.989
- normalized growth (locus YEL061C, strain CIN8 (second series), hits give low values): 1
- normalized growth (locus YER015W, strain faa2, hits give low values): 1.01
- normalized growth (locus YER016W, strain bim1, hits give low values): 0.987
- normalized growth (locus YER110C, hits give low values): 0.996
- normalized growth (locus YER111C, strain swi4, hits give low values): 0.982
- normalized growth (locus YER155C, strain BEM2 (second series), hits give low values): 0.968
- normalized growth (locus YER155C, strain BEM2, hits give low values): 0.975
- normalized growth (locus YER167W, strain BCK2, hits give low values): 1.01
- normalized growth (locus YFR010W, strain ubp6, hits give low values): 0.992
- normalized growth (locus YGL078C, strain dbp3, hits give low values): 0.908 (active)
- normalized growth (locus YGL086W, strain mad1, hits give low values): 0.962
- normalized growth (locus YGL167C, strain pmr1, hits give low values): 0.998
- normalized growth (locus YGL173C, strain kem1, hits give low values): 0.99
- normalized growth (locus YGL227W, strain vid30, hits give low values): 0.995
- normalized growth (locus YGL240W, strain doc1, hits give low values): 0.928
- normalized growth (locus YGL248W, strain PDE1, hits give low values): 0.862 (active)
- normalized growth (locus YGL253W, strain hxk2, hits give low values): 0.861 (active)
- normalized growth (locus YGR135W, strain pre9, hits give low values): 0.928
- normalized growth (locus YGR229C, strain SMI1, hits give low values): 0.831
- normalized growth (locus YGR252W, strain gcn5, hits give low values): 0.798
- normalized growth (locus YHR013C, strain ard1, hits give low values): 0.972
- normalized growth (locus YHR027C, strain rpn1, hits give low values): 0.999
- normalized growth (locus YHR030C, strain SLT2, hits give low values): 0.964 and 1.01
- normalized growth (locus YHR079C, strain IRE1 (second series), hits give low values): 0.998
- normalized growth (locus YHR079C, strain IRE1, hits give low values): 1.01
- normalized growth (locus YHR094C, strain hxt1, hits give low values): 1.01
- normalized growth (locus YHR129C, strain ARP1, hits give low values): 0.962
- normalized growth (locus YHR142W, strain chs7, hits give low values): 0.884
- normalized growth (locus YHR200W, strain rpn10, hits give low values): 0.994
- normalized growth (locus YIL066C, strain RNR3, hits give low values): 0.97
- normalized growth (locus YIL073C, strain SPO22, hits give low values): 0.863
- normalized growth (locus YIL125W, strain kgd1, hits give low values): 1.03
- normalized growth (locus YIR030C, strain dcg1, hits give low values): 1.01
- normalized growth (locus YJL092W, strain hpr5, hits give low values): 1.01
- normalized growth (locus YJL095W, strain BCK1 (second series), hits give low values): 0.898 (active)
- normalized growth (locus YJL095W, strain BCK1, hits give low values): 0.835 and 1.02
- normalized growth (locus YJL115W, strain asf1, hits give low values): 1.01
- normalized growth (locus YJL129C, strain trk1, hits give low values): 0.978
- normalized growth (locus YJL134W, strain LCB3, hits give low values): 1.01
- normalized growth (locus YJL154C, strain vps35, hits give low values): 1.01
- normalized growth (locus YJL164C, strain tpk1, hits give low values): 0.905 (active)
- normalized growth (locus YJL166W, strain qcr8, hits give low values): 0.86 (active)
- normalized growth (locus YJL168C, strain set2, hits give low values): 1.02
- normalized growth (locus YJL187C, strain SWE1 (second series), hits give low values): 0.936
- normalized growth (locus YJL187C, strain SWE1, hits give low values): 0.989
- normalized growth (locus YJR043C, strain POL32, hits give low values): 1.03
- normalized growth (locus YJR066W, strain TOR1, hits give low values): 0.921
- normalized growth (locus YJR075W, strain HOC1, hits give low values): 0.978
- normalized growth (locus YKL009W, strain mrt4, hits give low values): 0.926
- normalized growth (locus YKL068W, hits give low values): 1.01
- normalized growth (locus YKL085W, strain MDH1 (second series), hits give low values): 1
- normalized growth (locus YKL085W, strain MDH1, hits give low values): 1
- normalized growth (locus YKL160W, strain elf1, hits give low values): 0.989
- normalized growth (locus YKR001C, strain vps1, hits give low values): 0.9
- normalized growth (locus YKR026C, strain gcn3, hits give low values): 0.99
- normalized growth (locus YKR091W, strain srl3, hits give low values): 0.998
- normalized growth (locus YLL001W, strain dnm1, hits give low values): 0.96
- normalized growth (locus YLL026W, hits give low values): 0.984
- normalized growth (locus YLL041C, strain sdh2, hits give low values): 1.01
- normalized growth (locus YLR027C, strain aat2, hits give low values): 0.972
- normalized growth (locus YLR039C, strain RIC1, hits give low values): 0.806
- normalized growth (locus YLR058C, strain SHM2, hits give low values): 0.946
- normalized growth (locus YLR102C, strain apc9, hits give low values): 1.02
- normalized growth (locus YLR113W, strain HOG1, hits give low values): 1
- normalized growth (locus YLR221C, strain rsa3, hits give low values): 0.938
- normalized growth (locus YLR258W, strain gsy2, hits give low values): 0.959
- normalized growth (locus YLR262C, strain YPT6 (second series), hits give low values): 0.727 (active)
- normalized growth (locus YLR262C, strain YPT6, hits give low values): 0.801
- normalized growth (locus YLR268W, strain sec22, hits give low values): 0.968
- normalized growth (locus YLR320W, strain mms22, hits give low values): 0.929
- normalized growth (locus YLR330W, strain CHS5, hits give low values): 0.844 (active)
- normalized growth (locus YLR342W, strain FKS1, hits give low values): 0.997
- normalized growth (locus YLR357W, strain rsc2, hits give low values): 1.01
- normalized growth (locus YLR370C, strain arc18, hits give low values): 0.989
- normalized growth (locus YLR371W, strain rom2, hits give low values): 1.05
- normalized growth (locus YLR384C, strain iki3, hits give low values): 0.988
- normalized growth (locus YLR418C, strain cdc73, hits give low values): 0.666 (active)
- normalized growth (locus YML016C, strain PPZ1, hits give low values): 0.973
- normalized growth (locus YML032C, strain rad52, hits give low values): 0.973
- normalized growth (locus YML120C, strain ndi1, hits give low values): 0.985
- normalized growth (locus YML124C, strain tub3, hits give low values): 1
- normalized growth (locus YMR058W, strain fet3, hits give low values): 0.956
- normalized growth (locus YMR078C, strain ctf18, hits give low values): 1
- normalized growth (locus YMR125W, strain sto1, hits give low values): 1.01
- normalized growth (locus YMR205C, strain PFK2, hits give low values): 0.937
- normalized growth (locus YMR223W, strain ubp8, hits give low values): 0.941
- normalized growth (locus YMR231W, strain pep5, hits give low values): 0.998
- normalized growth (locus YMR307W, strain GAS1, hits give low values): 0.797
- normalized growth (locus YNL067W, strain RPL9B, hits give low values): 0.924
- normalized growth (locus YNL071W, strain lat1, hits give low values): 0.773 (active)
- normalized growth (locus YNL128W, strain TEP1, hits give low values): 0.994
- normalized growth (locus YNL153C, strain GIM3, hits give low values): 0.966
- normalized growth (locus YNL183C, strain NPR1, hits give low values): 0.951
- normalized growth (locus YNL209W, strain ssb2, hits give low values): 1
- normalized growth (locus YNL233W, strain BNI4, hits give low values): 0.887
- normalized growth (locus YNL248C, strain rpa49, hits give low values): 0.939
- normalized growth (locus YNL250W, strain rad50, hits give low values): 0.952
- normalized growth (locus YNL271C, strain bni1, hits give low values): 0.979
- normalized growth (locus YNL298W, strain CLA4, hits give low values): 0.977
- normalized growth (locus YNL307C, strain MCK1, hits give low values): 0.774 (active)
- normalized growth (locus YNL322C, strain KRE1 (second series), hits give low values): 0.996
- normalized growth (locus YNR049C, strain mso1, hits give low values): 0.998
- normalized growth (locus YNR052C, strain pop2, hits give low values): 0.952
- normalized growth (locus YOL012C, strain htz1): 1.19
- normalized growth (locus YOL147C, strain pex11, hits give low values): 0.996
- normalized growth (locus YOR001W, strain rrp6, hits give low values): 0.996
- normalized growth (locus YOR061W, strain CKA2, hits give low values): 0.933
- normalized growth (locus YOR069W, strain VPS5, hits give low values): 0.98
- normalized growth (locus YOR070C, strain gyp1, hits give low values): 0.976
- normalized growth (locus YOR080W, strain dia2, hits give low values): 1.02
- normalized growth (locus YOR083W, strain WHI5, hits give low values): 0.991
- normalized growth (locus YOR106W, strain vam3, hits give low values): 0.889
- normalized growth (locus YOR136W, strain idh2, hits give low values): 0.962
- normalized growth (locus YOR144C, strain elg1, hits give low values): 1
- normalized growth (locus YOR184W, strain ser1, hits give low values): 0.952
- normalized growth (locus YOR231W, strain MKK1, hits give low values): 0.995
- normalized growth (locus YOR265W, strain rbl2, hits give low values): 1.01
- normalized growth (locus YOR270C, strain vph1, hits give low values): 0.681 (active)
- normalized growth (locus YOR290C, strain snf2, hits give low values): 0.929
- normalized growth (locus YOR316C, strain cot1, hits give low values): 1
- normalized growth (locus YPL051W, strain arl3, hits give low values): 0.995
- normalized growth (locus YPL078C, strain atp4, hits give low values): 0.957
- normalized growth (locus YPL106C, strain sse1, hits give low values): 1.12
- normalized growth (locus YPL240C, strain hsp82, hits give low values): 1.01
- normalized growth (locus YPL256C, strain CLN2, hits give low values): 1.02
- normalized growth (locus YPR119W, strain clb2, hits give low values): 1.02
- normalized growth (locus YPR141C, strain kar3, hits give low values): 1.01
- normalized growth (locus YPR163C, strain tif3, hits give low values): 0.828 (active)
- normalized growth (locus YPR167C, strain met16, hits give low values): 0.956
- normalized growth (strain wtn01, hits give low values): 0.969
